Experiment [1] can be described thus: qHTS assay to test for compound auto fluorescence at 535 nm (green) in HEK293 cells (AID 720680). The conditions noted are these: green autofluorescence 485/535 nm; series mostly up to 46 µM.
Experiment [2] can be described thus: qHTS assay to test for compound auto fluorescence at 460 nm (blue) in HEK293 cell free culture (AID 720681). The conditions noted are these: cell-free medium, autofluorescence 405/460 nm (blue); series mostly up to 46 µM. An outline of the steps: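 Test compounds were pinned into cell-free culture medium (DMEM with 10% FBS) and fluorescence was read directly at Ex/Em 405/460 nm. Signals were expressed as fluorescence equivalents of triamterene, with DMSO vehicle as control.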

Experiment [3] is described as follows: qHTS assay to test for compound auto fluorescence at 535 nm (green) in HEK293 cell free culture (AID 720682). The conditions noted are these: cell-free medium, green autofluorescence 485/535 nm; series mostly up to 46 µM. The essentials:
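Fluorescein serves as the green reference fluorophore; each compound's intrinsic emission at 535 nm (excitation 485 nm) is reported as an equivalent amount of that dye, measured in serum-containing DMEM without cells.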

A short description of experiment [4]: qHTS assay to test for compound auto fluorescence at 590 nm (red) in HEK293 cell free culture (AID 720683). The settings on record: cell-free medium autofluorescence, Ex540/Em590 red; series mostly up to 46 µM. An outline of the steps: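 Tox21 10K library compounds were pinned into cell-free DMEM with 10% FBS and fluorescence was read at excitation 540 nm. Activity is expressed as Rose Bengal sodium equivalency.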
For orientation: Quantitative high-throughput screening tests each substance at several concentrations.

Experiment [5] in a line: qHTS assay to test for compound auto fluorescence at 590 nm (red) in HepG2 cell free culture (AID 720684). The settings on record: cell-free medium autofluorescence, red 540/590 nm; series mostly up to 46 µM. The essentials: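 Measured in medium alone (MEM containing 10% FBS) following pintool addition of compound; emission at 590 nm with 540 nm excitation, referenced to Rose Bengal sodium.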

Experiment [6] can be described thus: qHTS assay to test for compound auto fluorescence at 460 nm (blue) in HepG2 cell free culture (AID 720685). The settings on record: Cell-free culture medium, blue autofluorescence 405/460 nm; series mostly up to 46 µM. The essentials:
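Compound (23 nL) or DMSO pinned into cell-free MEM with 10% FBS; blue fluorescence read at 405/460 nm excitation/emission, expressed as auto-fluorescence equivalency to triamterene.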

The nature of experiment [7]: qHTS assay to test for compound auto fluorescence at 535 nm (green) in HepG2 cell free culture (AID 720686). The settings on record: Cell-free medium, green autofluorescence 485/535 nm; series mostly up to 46 µM.
A short description of experiment [8]: qHTS assay to test for compound auto fluorescence at 460 nm (blue) in HepG2 cells (AID 720687). The settings on record: autofluorescence 405/460 nm, 1 h; series mostly up to 46 µM. An outline of the steps:
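Cells (2,000/well in MEM with 10% FBS) attached overnight at 37 C, then were exposed to compound or DMSO for 1 hr at 37 C, 5% CO2. Fluorescence read at Ex/Em 405/460 nm, expressed as triamterene-equivalent signal.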

The target in experiment [9] is Glucocorticoid receptor (Homo sapiens) (UniProt P04150). In words: qHTS assay to identify small molecule agonists of the glucocorticoid receptor (GR) signaling pathway (AID 720691; active = well fitted activation curve with a large enough effect in the signal ratio in the repeat runs, not every such curve was filed as active; the % refers to the signal ratio; note: potency is the fitted concentration of half-maximal effect). The settings on record: GR-bla HeLa, beta-lactamase reporter ratio, 18 h; activation: at 62.4 µM (top of the series). The essentials: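 qHTS in GR-bla HeLa cells: 4 h settling at 37 C/5% CO2, 18 h compound incubation at 37 C, 2 h LiveBLAzer B/G FRET substrate at room temperature, fluorescence intensity measured.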
Chain of Glucocorticoid receptor (Homo sapiens) (P04150 whole entry, looked up): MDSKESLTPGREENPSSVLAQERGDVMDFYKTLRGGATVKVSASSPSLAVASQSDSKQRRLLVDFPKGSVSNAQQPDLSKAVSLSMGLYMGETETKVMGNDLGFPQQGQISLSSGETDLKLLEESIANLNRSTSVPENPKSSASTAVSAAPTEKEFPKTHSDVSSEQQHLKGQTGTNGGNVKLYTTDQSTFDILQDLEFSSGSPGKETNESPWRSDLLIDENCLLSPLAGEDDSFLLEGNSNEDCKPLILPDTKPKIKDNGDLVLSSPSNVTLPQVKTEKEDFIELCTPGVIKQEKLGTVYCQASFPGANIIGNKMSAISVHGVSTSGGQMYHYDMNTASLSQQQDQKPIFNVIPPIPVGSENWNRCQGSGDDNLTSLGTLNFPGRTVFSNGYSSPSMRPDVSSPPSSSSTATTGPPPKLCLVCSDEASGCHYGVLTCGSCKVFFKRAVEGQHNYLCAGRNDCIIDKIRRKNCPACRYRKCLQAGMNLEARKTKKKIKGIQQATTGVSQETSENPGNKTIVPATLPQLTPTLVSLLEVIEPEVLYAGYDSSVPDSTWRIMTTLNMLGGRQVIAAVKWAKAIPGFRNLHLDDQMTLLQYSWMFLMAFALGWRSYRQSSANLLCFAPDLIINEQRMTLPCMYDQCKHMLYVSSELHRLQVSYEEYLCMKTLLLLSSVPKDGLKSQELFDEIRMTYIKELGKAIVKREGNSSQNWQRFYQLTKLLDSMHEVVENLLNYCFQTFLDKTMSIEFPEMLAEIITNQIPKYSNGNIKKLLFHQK

Experiment [10] shares this target. The experiment in a line: qHTS assay to identify small molecule antagonists of the glucocorticoid receptor (GR) signaling pathway (AID 720692; active = well fitted inhibition curve with a large enough effect in the signal ratio in the repeat runs, not every such curve was filed as active; the % refers to the signal ratio; note: potency is the fitted concentration of half-maximal effect). The settings on record: GR-bla HeLa, beta-lactamase FRET ratio, dexamethasone-stimulated, 18 h; series mostly up to 58.5 µM. The essentials:
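Inhibition of glucocorticoid signalling is measured in HeLa cells with a GRE-controlled beta-lactamase reporter; cells are co-treated with compound and 5 nM dexamethasone (final) for 18 h before FRET substrate readout.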

Inconclusive results are not listed. Active and inactive are the calls of the source. Unless noted, calls come from the whole dose curve; as a rule, active = well fitted curve in the direction sought with a large enough effect in the repeat runs; inconclusive = weak or mixed curves; inactive = flat fitted curve, though single readings scatter.

On to `CCOC(=O)[C@@H](N)CS`, for which the Potency result in [1], in [2], in [3], in experiment [4], in experiment [5] and in experiment [7] was “inactive” in each case. For the same compound, the Potency result in [9] and in [10] was “inactive” in each case. In addition, the outcome in experiment [6] and in experiment [8] was inactive.

As for `CS(=O)(=O)NC(=O)CCC/C=C\C[C@H]1C(=O)C[C@@H](O)[C@@H]1/C=C/[C@H](O)COc1ccccc1`, the Potency entry in [1], in [2], in [3], in experiment [4], in experiment [5] and in [7] was “inactive” in each case. For the same compound, the Potency result in experiment [9] is “inactive”. The compound was called inactive in [6] and in experiment [8].

In the case of `CO/N=C(\C(=O)N[C@@H]1C(=O)N2C(C(=O)OCOC(=O)C(C)(C)C)=C(/C=C\c3scnc3C)CS[C@H]12)c1csc(N)n1`, the Potency entry in experiment [1], in experiment [2], in [3], in experiment [4], in experiment [5] and in [7] was “inactive” throughout. The Potency entry in experiment [9] and in experiment [10] was “inactive” in each case. Further, the result in experiment [6] and in experiment [8] was inactive.

Consider `CCCCCCCCCCCCCCCCSCC(COC)COP(=O)([O-])OCC[N+](C)(C)C` (stereo unspecified), for which the Potency entry in experiment [1], in experiment [2], in [3], in experiment [4], in [5] and in [7] was “inactive” each time. Besides, the Potency entry in experiment [9] was “inactive”. In addition, the result in experiment [6] and in experiment [8] was inactive. The Potency in experiment [10] is 23.9 µM (active).

Turning to `O=C(Cn1c(=O)sc2ccc(Cl)cc21)N1CCN(CCO)CC1`, the Potency entry in [1], in [2], in experiment [3], in experiment [4], in experiment [5] and in experiment [7] was “inactive” in each case. The Potency result in experiment [9] and in experiment [10] was “inactive” each time. Moreover, the compound was classed as inactive in [6] and in experiment [8].

For the compound `CCCCCCCCCCCCCCCCCC(=O)OCCO`, the Potency entry in experiment [1], in [2], in experiment [3], in experiment [4], in [5] and in [7] was “inactive” in each case. Also, the Potency result in experiment [9] and in [10] was “inactive” each time. The compound was classed as inactive in experiment [6] and in experiment [8].

As to `COc1cc(/C=C/C(=O)N2CCN(CC(=O)N3CCCC3)CC2)cc(OC)c1OC`, the Potency entry in experiment [1], in experiment [2], in experiment [3], in experiment [4], in experiment [5] and in experiment [7] was “inactive” in each case. The Potency entry in [9] was “inactive”. Further, the call in experiment [6] and in experiment [8] was inactive.

Turning to `CN[C@@H]1CCc2[nH]c3ccc(C(N)=O)cc3c2C1`, the Potency result in [1], in experiment [2], in experiment [3], in experiment [4], in experiment [5] and in experiment [7] was “inactive” throughout. Moreover, the Potency result in [9] and in [10] was “inactive” throughout. For the same compound, the compound was classed as inactive in experiment [6] and in experiment [8].

As to `CCN(CC)CCOC(=O)c1ccc(N)cc1Cl`, the Potency entry in [1], in [2], in [3], in experiment [4], in [5] and in experiment [7] was “inactive” throughout. The Potency entry in experiment [9] and in experiment [10] was “inactive” each time. Besides, the call in experiment [6] and in [8] was inactive.

Regarding `C[C@@H]1CCC2[C@@H](C)[C@@H](O)O[C@@H]3O[C@@]4(C)CC[C@@H]1[C@@]23OO4` (stereo partly specified), the Potency result in experiment [1], in [2], in [3], in experiment [4], in experiment [5] and in experiment [7] was “inactive” in each case. Further, the Potency entry in experiment [9] and in experiment [10] was “inactive” throughout. For the same compound, the result in [6] and in [8] was inactive.

As for `OCCN1CCN(CC/C=C2/c3ccccc3Sc3ccc(Cl)cc32)CC1`, the Potency result in experiment [1], in experiment [2], in [3], in experiment [4], in experiment [5] and in experiment [7] was “inactive” each time. The Potency result in experiment [9] and in [10] was “inactive” throughout. In addition, the outcome in [6] and in experiment [8] was inactive.

Regarding `O=C(O)C1CCCN1` (stereo unspecified), the Potency result in experiment [1], in experiment [2], in [3], in [4], in experiment [5] and in experiment [7] was “inactive” throughout. Further, the Potency entry in [9] and in experiment [10] was “inactive” throughout. The outcome in experiment [6] and in experiment [8] was inactive.

`C[C@H](/C=C/[C@H](C)C(C)(C)O)[C@H]1CC[C@H]2/C(=C/C=C3C[C@@H](O)C[C@H](O)C3)CCC[C@]12C`: the Potency result in [1], in [2], in experiment [3], in experiment [4], in experiment [5] and in experiment [7] was “inactive” each time. Further, the Potency result in experiment [9] was “inactive”. For the same compound, the outcome in experiment [6] and in experiment [8] was inactive.

Regarding `C[C@H]1C[C@H]2[C@@H]3CCC4=CC(=O)C=C[C@]4(C)[C@@]3(F)[C@@H](O)C[C@]2(C)[C@@]1(O)C(=O)CCl`, the Potency entry in experiment [1], in experiment [2], in [3], in experiment [4], in experiment [5] and in [7] was “inactive” in each case. Also, the result in experiment [6] and in experiment [8] was inactive. Besides, the Potency in experiment [9] was 0.0017 µM (active).

On to `N[C@@H](C(=O)N[C@@H]1C(=O)N2C(C(=O)O)=C(CSc3cn[nH]n3)CS[C@H]12)c1ccc(O)cc1`, for which the Potency entry in [1], in experiment [2], in experiment [3], in experiment [4], in [5] and in experiment [7] was “inactive” throughout. Besides, the Potency result in [9] and in [10] was “inactive” in each case. For the same compound, the result in experiment [6] and in experiment [8] was inactive.

`OC[C@H]1O[C@@H](n2cnc3c2NC=NC[C@H]3O)C[C@@H]1O`: the Potency entry in [1], in experiment [2], in experiment [3], in [4], in [5] and in [7] was “inactive” throughout. Besides, the Potency entry in experiment [9] and in [10] was “inactive” each time. Besides, the call in [6] and in experiment [8] was inactive.

Regarding `CCOC(=O)COc1ccc2c(C)c(CCN(CC)CC)c(=O)oc2c1`, the Potency result in experiment [1], in experiment [2], in experiment [3], in experiment [4], in experiment [5] and in experiment [7] was “inactive” throughout. Moreover, the Potency entry in [9] and in [10] was “inactive” throughout. In addition, the compound was called inactive in experiment [6] and in experiment [8].

Take `FCOC(C(F)(F)F)C(F)(F)F`: the Potency entry in [1], in experiment [2], in experiment [3], in experiment [4], in experiment [5] and in experiment [7] was “inactive” throughout. In addition, the Potency entry in experiment [9] and in [10] was “inactive” in each case. The result in experiment [6] and in experiment [8] was inactive.

As for `COc1ccccc1N1CCN(CCCC(=O)c2ccc(F)cc2)CC1`, the Potency result in experiment [1], in experiment [2], in experiment [3], in experiment [4], in experiment [5] and in experiment [7] was “inactive” in each case. The Potency entry in experiment [9] and in experiment [10] was “inactive” each time. Besides, the compound was classed as inactive in experiment [6] and in experiment [8].

(Values after PubChem BioAssay (Tox21).)
